Results on 40 compounds are retold here after ChEMBL document CHEMBL3988442, “University of Dundee, Small-Polar-MMV Screening Library” (2021).

The target in this test is AMP-activated protein kinase, AMPK (Homo sapiens) (UniProt P54646+O43741+P54619+Q9UGJ0+Q9Y478+Q13131+Q9UGI9). Put plainly: AMP-dependent Kinase enzyme assay. An in vitro enzyme assay that detects ADP turnover that is directly proportional to AMPK activity. This uses naive AMPK that is activated during the assay with MK-8722. The arrangement: scale not given: direction of the effect not stated beside the values. It is filed as functional. Conditions: 30 µM.
Turning to `Cn1cc(C2=CCN(CCCC(=O)Nc3ccc(C#N)cc3)CC2)cn1`, the Percent Effect is 7.78%.

On to `O=C(N[C@H]1COC[C@@H]1N1CCCC1)c1csc(Cc2ccccc2)n1`, for which the Percent Effect turned out to be 4.04%.

As to `Cc1nc(CC(=O)N2CCCC[C@H](N(C)C)C2)cs1`, the Percent Effect is -2.31%.

Regarding `COc1ccc2ncn(Cc3ncc[nH]3)c(=O)c2c1`, the Percent Effect is -1.95%.

As for `Cc1ccc(NC(=O)CNC(C)Cc2ccsc2)cc1F` (stereo not given), the Percent Effect was -6.2%.

For `CC(C)c1cc(N2CCC3(CC2)CN(C)CCN3C)ncn1`, the Percent Effect was -4.27%.

Consider `O=C(O)[C@H]1CN(Cc2ccccc2)C[C@@H]1C(=O)c1ccccc1`, for which the Percent Effect came to 12.8%.

Consider `Cc1cc(C)c2[nH]c(C)c(CC(=O)N(C)CCN(C)C)c2c1`, for which the Percent Effect was 3.2%.

On to `CSc1ccccc1C(=O)C1CCCN(Cc2cc(C(C)C)[nH]n2)C1` (stereo not given), for which the Percent Effect turned out to be 6.61%.

For the compound `O=C(c1ccnc(-n2cnnc2)c1)N1CCCC2(CCNC2)C1` (stereo not given), the Percent Effect is -3.71%.

Regarding `Cc1cc(NCCc2c[nH]cn2)nc(-c2cccnc2)n1`, the Percent Effect was 1.96%.

With `CCc1ccc2ncn(Cc3ncc[nH]3)c(=O)c2c1`, the Percent Effect came out at 0.257%.

On to `COc1ncnc(N)c1CNCCc1ccccc1`, for which the Percent Effect is -4.78%.

With `CC(=O)Nc1cccc(-c2ccccc2CCN)c1`, the Percent Effect was 4.86%.

For `CC1CN(C)CCN1C(=O)Cc1cc(Cl)c2c(c1)OCCO2` (stereo not given), the Percent Effect stood at 1.93%.

On to `Cc1cc(Cl)ccc1C(=O)C1CCCN(Cc2cnc(N(C)C)s2)C1` (stereo not given), for which the Percent Effect was 3.99%.

Take `Cc1nc(CC(=O)N2CCCC(N(C)Cc3ccccc3)C2)cs1` (stereo not given): the Percent Effect is 6.8%.

`CS(=O)(=O)N1C[C@H]2CC[C@@H]1CN(Cc1ccncc1)C2`: the Percent Effect was 11.6%.

For the compound `CCc1ccc(OCC(=O)N2CCN(CC)CC2)cc1`, the Percent Effect is -0.678%.

As for `CC(C)c1ccccc1OCCNC(=O)N1CCC2(CC1)OCCO2`, the Percent Effect was -2.79%.

For `O=C(C1CCOCC1)N1C[C@H]2CC[C@@H]1CN(Cc1ccncc1)C2`, the Percent Effect stood at 0.59%.

Take `CCc1cccnc1NCc1cnc(N2CCOCC2)nc1`: the Percent Effect was 22.9%.

For the compound `CC(C)(C)c1cc(=O)[nH]c(C2(N)CCCCC2)n1`, the Percent Effect amounted to 2.04%.

Consider `O=C(N[C@H]1CN2CCC1CC2)c1cc(Cn2cnc3ccccc32)[nH]n1`, for which the Percent Effect was -6.79%.

As to `COc1ccc(F)cc1C(=O)C1CCCN(Cc2cnc(C)s2)C1` (stereo not given), the Percent Effect was found to be 1.8%.

For the compound `CCN1CCN(C(=O)COc2ccc(CN(C)S(C)(=O)=O)cc2)CC1`, the Percent Effect was -0.955%.

Regarding `CCOCCC(=O)N1C[C@H]2CC[C@@H]1CN(Cc1ccncc1)C2`, the Percent Effect stood at 3.36%.

On to `COc1ccc(CC(C)Nc2cccc(F)c2)cc1` (stereo not given), for which the Percent Effect came out at 4.95%.

Take `Cc1[nH]c(=O)[nH]c(=O)c1CC(=O)N1CCCN(CC2CC2)C(C(C)C)C1` (stereo not given): the Percent Effect was determined as 3.13%.

Take `CCc1cccc(NC(=O)CCN2CC=C(c3cnn(C)c3)CC2)c1`: the Percent Effect was determined as 11.6%.

Take `CSc1ccccc1C(=O)C1CCCN(Cc2ccccn2)C1` (stereo not given): the Percent Effect came to 18.7%.

As to `O=C(NC1CC1)[C@H]1CN(Cc2ccccc2)C[C@@H]1C(=O)c1ccccc1`, the Percent Effect was 12.8%.

For `CC(C)[C@@H]1CN(C(=O)C2(c3ccccc3)CCN(C)CC2)C[C@H]1N(C)C`, the Percent Effect was -5.45%.

`COc1ccc(F)cc1C(=O)C1CCCN(Cc2ccc(C)s2)C1` (stereo not given): the Percent Effect is 6.05%.

In the case of `c1cnc(N2C[C@@H]3CC[C@H](C2)N(Cc2ccsc2)C3)nc1`, the Percent Effect worked out at 8.4%.

Take `CC(C)c1cc(N2CCC3(CCN(C)C3)C2)ncn1` (stereo not given): the Percent Effect was -2.38%.

Turning to `CC(Cc1cccc(F)c1)NCc1cnc(N2CCN(C)CC2)nc1` (stereo not given), the Percent Effect came out at 8.49%.

With `CS(=O)(=O)c1ccc(CC(=O)N2CCN3CCNC(=O)C3C2)cc1` (stereo not given), the Percent Effect is -2.22%.

Take `O=C(NCCOc1cccc(Cl)c1Cl)N1CCC2(CC1)OCCO2`: the Percent Effect was determined as 1.62%.

Turning to `COC(=O)N1C[C@H]2CC[C@@H]1CN(Cc1ccncc1)C2`, the Percent Effect came to 0.146%.
